# High-throughput results (PubChem)
# PLK1 PBD inh – PLK1 (human) polo-box domain binding inhibition; P53350; Plk1 PBD binding of FITC phosphopeptide, fluorescence polarization; Potency, µM, for the others: max response, negative = inhibition, most hits filed as inhibitors; 2.8% of 360,000 active; AID 720504; also: potency is read from the fitted curve at half-maximal effect; series mostly up to about 57 µM; % is scaled to controls: 0 for no effect and ±100 for the full control effect; nearly all actives have a fitted effect of over 65% in size
# G9a block – G9a (human) methyltransferase inhibition. Q96KQ7. G9a H3K9 monomethylation, AlphaScreen, 2 h. Potency, µM (series often up to 102 µM), for the others: at the top dose activity, negative = inhibition, actives largely listed as inhibitors. 8.8% of 350,000 active. AID 504332; also: potency is read from the fitted curve at half-maximal effect; % is scaled to controls: 0 for no effect and ±100 for the full control effect; nearly all actives have a fitted effect of over 75% in size
#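 Step 1: enzyme (final 20 nM) with compound, 15 min RT. Step 2: substrate peptide 500 nM and SAM 20 uM, 2 h RT. Step 3: anti-H3K9me1 antibody and AlphaScreen beads, 10 min, then plate read.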
# PI5P4Ka inh – blocks human PI5P4K alpha kinase activity. max response, %. PI5P4Kalpha enzyme, ADP-Glo luminescence, 60 min; hits give low values. 1.2% of 330,000 active. P48426; active = max response of -50% or lower; inconclusive = between -30% and -50%; inactive = -30% or higher; also: value at the top dose of about 77 µM; % is scaled to controls: 0 for no effect and ±100 for the full control effect
#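 Human PI5P4Kalpha with substrate in 0.038 M HEPES pH 7.4, 0.28 mM EGTA, 0.1% CHAPS, 5% DMSO; reaction started with 5 microM ATP (final), 60 min at room temperature. ADP formed read by ADP-Glo luminescence.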
# BAZ2B block – inhibitors of human BAZ2B bromodomain; Q9UIF8; AlphaScreen BAZ2B-H3K14Ac peptide displacement; Potency, µM (series often up to 114 µM), inactives show at the highest dose activity change, negative = inhibition, most hits filed as inhibitors; 4.4% of 360,000 active; also: potency is read from the fitted curve at half-maximal effect; % is scaled to controls: 0 for no effect and ±100 for the full control effect; nearly all actives have a fitted effect of over 60% in size
#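 BAZ2B 50 nM plus b-H3(5-23)K14Ac 50 nM, PBS pH 7.4/0.01% Tween-20, 30 min RT; compound added (max 110 uM), 30 min RT; streptavidin donor/Ni-chelate acceptor beads 10 ug/mL final, 20 min dark; AlphaScreen read.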
# HP1b chromo inh – blocks HP1-beta chromodomain binding to methylated histone tails. P83916. AlphaScreen HP1-beta / biotin-H3K9me3 peptide binding. Potency, µM (highest dose often 114 µM), for the others: top-dose activity change, negative = inhibition, usual class: inhibitors. 0.56% of 390,000 active; also: potency is read from the fitted curve at half-maximal effect; nearly all actives have a fitted effect of over 70% in size
#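 Compound inhibition of the preformed complex between 50 nM HP1-beta and 50 nM biotinylated H3K9me3 peptide was read by AlphaScreen. Buffer was PBS pH 7.4 with 0.01% Tween-20. Incubations ran 30 min at room temperature, with 10 ug/mL donor/acceptor beads.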
# JMJD2A Tudor – JMJD2A Tudor domain (human) inhibition | O75164 | AlphaScreen JMJD2A-Tudor / H3K4me3 peptide binding | Potency, µM (top dose mostly 114 µM), inactives show top-dose activity change, negative = inhibition, hits mostly inhibitors | 4.4% of 390,000 active | AID 504339; also: potency is read from the fitted curve at half-maximal effect; % is scaled to controls: 0 for no effect and ±100 for the full control effect; nearly all actives have a fitted effect of over 50% in size
# Target sequence (O75164 whole entry, looked up, the tested form may be a part): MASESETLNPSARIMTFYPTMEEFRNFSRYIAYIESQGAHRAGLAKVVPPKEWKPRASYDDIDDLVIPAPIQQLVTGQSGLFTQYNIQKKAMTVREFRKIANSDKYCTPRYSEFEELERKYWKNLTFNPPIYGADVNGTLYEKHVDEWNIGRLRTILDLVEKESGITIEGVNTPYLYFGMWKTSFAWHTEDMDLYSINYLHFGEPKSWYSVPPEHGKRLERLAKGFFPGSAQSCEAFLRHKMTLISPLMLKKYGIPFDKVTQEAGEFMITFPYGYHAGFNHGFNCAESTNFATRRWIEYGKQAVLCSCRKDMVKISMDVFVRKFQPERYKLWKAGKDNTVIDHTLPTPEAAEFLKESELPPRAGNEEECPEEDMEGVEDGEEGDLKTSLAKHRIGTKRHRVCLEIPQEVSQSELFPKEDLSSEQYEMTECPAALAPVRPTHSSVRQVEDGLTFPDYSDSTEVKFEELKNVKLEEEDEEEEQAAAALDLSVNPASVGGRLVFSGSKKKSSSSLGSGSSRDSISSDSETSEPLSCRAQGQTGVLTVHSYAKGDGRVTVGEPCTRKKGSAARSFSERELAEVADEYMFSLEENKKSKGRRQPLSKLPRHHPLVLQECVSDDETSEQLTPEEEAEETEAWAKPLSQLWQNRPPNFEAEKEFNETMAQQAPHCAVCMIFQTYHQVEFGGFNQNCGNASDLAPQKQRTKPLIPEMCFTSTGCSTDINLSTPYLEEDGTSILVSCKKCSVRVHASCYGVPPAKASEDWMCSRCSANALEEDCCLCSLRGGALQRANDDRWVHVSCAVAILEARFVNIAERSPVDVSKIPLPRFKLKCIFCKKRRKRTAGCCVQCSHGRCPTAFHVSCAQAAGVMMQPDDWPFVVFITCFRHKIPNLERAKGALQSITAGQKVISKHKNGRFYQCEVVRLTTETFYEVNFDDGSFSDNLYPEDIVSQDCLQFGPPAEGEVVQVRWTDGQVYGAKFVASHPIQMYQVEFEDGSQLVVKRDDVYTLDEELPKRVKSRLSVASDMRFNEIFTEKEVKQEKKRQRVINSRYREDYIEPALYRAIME
# Starred values were filed as active, the others as inactive; ? = inconclusive; . = no result shown; [ ] = another dose, or the depositor's remark. An excerpt weighted towards active compounds, which were near 12% of everything screened. Unless noted, calls follow the shape of the dose curve; as a rule, active = well fitted curve in the direction sought with a large enough effect; inconclusive = small, poorly fitted or top-dose-only effect, or another doubt; inactive = no such curve, though single readings can be large; an effect the other way counts as inactive or inconclusive.
SMILES,PLK1 PBD inh,G9a block,PI5P4Ka inh,BAZ2B block,HP1b chromo inh,JMJD2A Tudor
CCN(CC)C(=O)CSc1n[nH]c(=O)n1CCc1ccccc1,-9.9%,4.9%,-2.6,4.7%,9.9%,-10.6%
CCc1cccc(CC)c1N(COC)C(=O)Cn1c(C)nc2ccccc21,.,?,.,-7.3%,14.1%,-11.8%
c1ccc2c(c1)ncn2CCCCOc1ccc2c(c1)CCC2,-1.5%,8.91µM*,.,28.2µM*,70.8µM*,2.82µM*
O=C1C(Cl)=C(N2CCOCC2)C(=O)N1c1ccc(Br)cc1,?,44.7µM*,-18.9,5.6%,53.5%,-20.1%
O=C1ON=C(c2ccccc2)/C1=C/c1cccnc1,-23.1%,44.7µM*,2.4,-10.6%,21.5%,-5.8%
CCCCNC(=S)NNC(=O)c1cc(-c2cccnc2)nc2ccccc12,-4.7%,79.4µM*,7.2,-14.1%,19.5%,-18.8%
[O-]/[N+](=C\c1ccncc1)c1ccc(Br)cc1,21.2µM*,39.8µM*,-9.9,?,-9.9%,-30.6%
COc1ccc(C)cc1NC(=O)c1ccc2c(SCC(=O)O)c3c(nc2c1)CCCC3,-24.8%,-29.2%[59 µM],-2.8,-25.3%,11.5%,-10.5%
CCC1NC(=O)c2cc3ccccc3cc2-n2c1nc1ccc(OC)cc1c2=O (centres undefined),0.9%,.,-1.6,.,.,.
CCOC(=O)c1scc(-c2ccc(C)cc2)c1S(=O)(=O)Nc1cccc(CC)c1,.,7.5%[59 µM],.,-4.6%,5.2%,4.7%
Cn1c(=O)[nH]c(=O)c2c1nc(NC1CCCC1)n2Cc1ccccc1,-8.7%,-0.5%[12.7 µM],0.0,-32.8%,17.4%,-16.5%
CCCCCc1nc2sc3c(c2c(=O)n1NC(=O)c1ccc([N+](=O)[O-])cc1)CC(C)(C)OC3,-11.8%,70.8µM*,0.6,-10.2%,-19.2%,?
CC(OC(=O)c1cc[n+]([O-])cc1)C(=O)Nc1ccc(Cl)cn1 (centres undefined),-2.6%,?,6.3,13.3%,36.0%,-7.2%
CC1NC(=O)c2ccccc2-n2c1nc1cc(F)ccc1c2=O (centres undefined),.,14.3%[0.501 µM],.,6.1%,.,.
O=S(=O)(CCOc1ccccc1)N1CCOCC1,-4.3%,79.4µM*,2.6,6.3%,15.8%,4.1%
Cc1nc2cc(N)ccc2n1C1CCCCC1,8.6%,14.1µM*,-0.5,?,21.2%,-34.7%
Cn1c(=O)oc2cc(S(=O)(=O)N3CCCC(C(=O)NCCc4ccc(Cl)cc4)C3)ccc21 (centres undefined),.,1.0%[59 µM],.,1.9%,44.0%,1.0%
CCCCCSc1nnc2c(n1)OC(c1cccn1C)N(C(C)=O)c1ccccc1-2 (centres undefined),-3.1%,?,0.9,?,?,28.2µM*
CCC(C)(C)NC(=O)Cn1c(=O)ccc2cc(S(=O)(=O)N3CCC(C)CC3)ccc21,.,11.7%[59 µM],.,3.5%,20.6%[57 µM],-25.8%
CCN(CC)c1ccc(NC(=S)NC(=O)Cc2ccccc2)cc1,?,7.94µM*,4.4,11.2µM*,?,25.1µM*
Cc1cc(C)c(S(=O)(=O)Nc2ccc(N3CCOCC3)cc2)c(C)c1,3.5%,?,4.2,?,-11.6%,-34.8%
CCNC(=S)/N=C(\N)Nc1nc(C)c2cc(C)ccc2n1,-5.8%,?,8.7,11.2µM*,12.3%,?
CCN(CC)c1ccc(/C=N/N2CCN(Cc3ccc(C)cc3C)CC2)c(O)c1,8.2%,?,6.9,10µM*,20µM*,22.4µM*
CCCSc1nc(N)c2c3c(sc2n1)CN(C)CC3,?,-46.0%[12.7 µM],-6.5,0.4%,40.5%,-13.5%
Cc1c(Cl)c([N+](=O)[O-])nn1CCCC(=O)Nc1sc2c(c1C#N)CCC2,29.9µM*,?,.,-38.7%,?,?
SMILES,PLK1 PBD inh,G9a block,PI5P4Ka inh,BAZ2B block,HP1b chromo inh,JMJD2A Tudor
CCCC[n+]1c(C)sc2cc(OC)ccc21,-25.8%,?,-7.0,-35.5%,49.6%,15.8µM*
O=C1CN(Cc2nc3cc(Cl)ccc3c(=O)[nH]2)CCN1,-25.1%,?,-1.9,-17.4%,51.2%,2.51µM*
CCOC(=O)C1=CC(=O)CC(C)(C)O1,8.5%,.,9.9,.,24.7%,-8.9%
O=C(CCCCn1ccc(=O)[nH]c1=O)Nc1ccc(O)c(C(=O)O)c1,-1.0%,.,-7.8,.,18.3%[57 µM],-10.3%
CN(CC(O)CN)CC(O)CN1CCCCC1 (centres undefined),-0.2%,3.55µM*,.,-7.6%,29.1%,-22.0%
Cc1ccc(CC(=O)Nc2ccc(C(=O)N3CCOCC3)cc2)cc1,-11.0%,17.8µM*,-4.3,-19.4%,10.7%,-1.4%
COc1ccc(N2CCN(C(=O)[C@H](C)N3C(=O)C4CC=CCC4C3=O)CC2)cc1 (some centres undefined),2.4%,.,1.2,.,8.6%[57 µM],-5.5%
CCOc1ccc(/C=N/n2cnnc2)cc1,-4.4%,-30.8%[12.7 µM],.,5.4%,5.8%,-14.2%
CCN(CC)CCN1C(=O)C(O)=C(C(=O)c2ccco2)C1c1ccccn1 (centres undefined),-23.7%,11.2µM*,-0.2,?,45.7%,89.1µM*
Cc1ccc(S(=O)(=O)/N=C2/NC(=O)/C(=C/c3ccccc3)S2)cc1,?,50.1µM*,-5.1,?,10.2%,-18.9%
Cc1ccc(Nc2ncc3c(=O)[nH][nH]c(=O)c3n2)cc1,-8.1%,.,-61.0*,.,27.6%,-35.2%
O=C1NC[C@@H](CCCCN2C[C@H](Cc3ccccc3)N(CCc3ccc(O)cc3)C(=O)C2=O)N(CCc2ccccc2)C1=O,-7.8%,.,2.4,.,.,.
CCNC(=S)NS(=O)(=O)c1ccc(C)cc1,8.5%,31.6µM*,-7.2,-36.6%,7.8%,-34.0%
Cc1ccc(CCNC(=O)c2cnc3c(-c4ccc(F)cc4)c(C)nn3c2C)cc1,.,5.4%[59 µM],.,-0.6%,40.9%,2.0%
CCN(CC)CCNC(=O)c1ccc2c(c1)NC(=O)C(CS(=O)(=O)Cc1cccc(Br)c1)N2 (centres undefined),.,?,.,-36.9%,-6.2%,-31.8%
NC(CCCCCP(=O)(c1ccccc1)c1ccccc1)C(=O)O (centres undefined),-14.2%,?,-20.8,-17.8%,-1.0%,10µM*
O=c1c(-c2ccccc2)c(O)c2cccc3c2n1CCC3,-2.3%,39.8µM*,-5.9,-37.8%,52.5%,14.7%
O=C(NCc1cccc(CNC(=O)C(=O)NCc2ccco2)c1)C(=O)NCc1ccco1,?,?,-52.9*,?,-6.0%,?
CC(=O)Nc1nc2ccccc2n1CCN(C)C,-1.0%,39.8µM*,1.3,-37.0%,-4.0%,39.8µM*
